Compounds with a hit are over-represented: about 5.3% of the library has one in this group of screens.
VACV Venus inh – inhibitors of vaccinia virus (Venus reporter); Vaccinia virus Venus reporter expression, fluorescence; Potency, µM (titrated, usually from 36.5 µM), without a hit: at the top dose activity change, negative = inhibition, actives largely listed as inhibitors; hit rate 0.46% among 330,000; AID 720580; calls by dose curve; tested in A549 cells; further: nearly all actives have a fitted effect of over 30% in size
VACV mCherry inh – vaccinia inhibition (mCherry reporter); Vaccinia virus mCherry reporter infection, fluorescence; Potency, µM (doses to about 36.5 µM), for inactives: top-dose activity change, negative = inhibition, most hits filed as inhibitors; hit rate 0.63% among 310,000; AID 720579; calls by dose curve; tested in A549 cells; further: nearly all actives have a fitted effect of over 35% in size
MARV entry inh – inhibitors of Marburg virus binding or cell entry | Marburg virus pseudotyped entry inhibition, cell reporter | hit rate 1.8% among 300,000 | AID 540276 | Potency, µM (series often up to 37.8 µM), for the others: at the highest dose activity change, negative = inhibition, actives largely listed as inhibitors; calls by dose curve; tested in HEK293 cells
HCV inh – HCV inhibition; Huh7.5.1 HCVcc-Cre infection, luciferase reporter, 44 h; Potency, µM (titrated, usually from 41.8 µM), without a hit: top-dose activity change, negative = inhibition, most hits filed as inhibitors; hit rate 3.4% among 340,000; AID 651820; active means well fitted inhibition curve with a large enough effect; inconclusive means small, poorly fitted or top-dose-only effect, or another doubt; inactive means no such curve, though single readings can be large or run the other way
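HCVcc-Cre virus at an moi near 0.5 was added right after compound to cells cultured 4 h from seeding (1,000 cells/well). Luciferase activity was determined 44 h later, 15 min after substrate addition at RT.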
FMDV inh – antivirals against foot and mouth disease virus; FMDV antiviral cell-based qHTS; hit rate 1.2% among 410,000; Potency, µM (titrated, usually from 57.9 µM), inactives show top-dose activity change, negative = inhibition, usual class: inhibitors; calls by dose curve; tested in HEK293T cells; further: read-out not given here; nearly all actives have a fitted effect of over 45% in size
LASV entry inh – Lassa virus entry inhibition; Lassa virus pseudotype entry inhibition, cell reporter; Potency, µM (top dose mostly 37.9 µM), inactives show at the top dose activity change, negative = inhibition, hits mostly inhibitors; hit rate 1.2% among 300,000; AID 540256; calls by dose curve; tested in HEK293 cells; further: nearly all actives have a fitted effect of over 50% in size
Active calls of the source: *; i = inactive; ? = inconclusive; · = no result shown; [ ] = remark or other dose. On the % scale 0 is the no-effect control and ±100 the full control effect; potency means the concentration at half of the fitted maximal effect.

SMILES | VACV Venus inh | VACV mCherry inh | MARV entry inh | HCV inh | FMDV inh | LASV entry inh
O=C(NCC1CCC2(CCN(Cc3cccn3-c3ccc(Cl)cn3)CC2)O1)c1ccccc1 (configuration not stated) | -1.3% | -8.9% | · | · | -18.3% | ·
Cn1c(=O)c2c(nc(NCc3ccc4c(c3)OCO4)n2Cc2ccc(F)cc2)n(C)c1=O | · | · | ? | 11.2µM* | ? | -13.2%
COc1ccccc1N1CCN(C(CNC(=O)C(=O)NCCCN(C)C)c2cccnc2)CC1 (configuration not stated) | -6.5% | -9.5% | · | · | -15.3% | -13.1%[46.1 µM]
CC(C)c1nnc(NC(=O)CCS(=O)(=O)c2nc(-c3cccs3)cc(C(F)(F)F)n2)s1 | · | · | 13µM* | 4.4% | 14.1µM* | ?
Cc1ccccc1NC(=O)c1ccc(Nc2c([N+](=O)[O-])cc([N+](=O)[O-])c3ccccc23)cc1 | -24.6% | ? | ? | 14.1µM* | ? | ?
Cc1nn(-c2ccccc2)c(Cl)c1CN(C(=O)CCl)c1cccc2ccccc12 | ? | -25.7% | ? | ? | 28.2µM* | ?
Cc1cc(C)cc(C(=O)NCC(=O)N2CCN(C(c3ccccc3)c3ccccc3)CC2)c1 | -15.0% | -29.4% | 12.6µM* | -15.2% | 2.9% | -20.0%[46.1 µM]
COC(=O)C1=C(C(=O)OC)[C@@H]2N(Cc3ccccc3)c3ccccc3[C@@]23C[C@@H](C(=O)OC)N(C(=O)Nc2ccccc2F)C3=N1 | · | · | -13.0%[14.2 µM] | · | · | ·
Cc1ccn2cc(-c3cccc([N+](=O)[O-])c3)nc2c1 | -10.0% | -12.0% | ? | 3.0% | -10.4% | 4.47µM*
COc1ccccc1-c1ccc(NC2CCCC2)nn1 | -13.7% | · | -2.0% | ? | 51.0% | 13.4%
COc1ccc2nc(NC(=O)c3ccccc3C(=O)O)sc2c1 | · | · | · | 6.6% | 3.1% | ·
O=C(NCc1cccnc1)/C(=C/c1ccc(-c2ccc(Cl)cc2)o1)S(=O)(=O)c1ccccc1 | · | · | ? | 7.94µM* | 3.55µM* | 18.3µM*
Cc1cc2oc(C(=O)Nc3ccc(S(=O)(=O)N4CCC(C)CC4)cc3)cc(=O)c2cc1C | -6.6% | -19.1% | 21.2%[46.1 µM] | · | -18.9% | 4.3%[46.1 µM]
CCC1CN(C(=O)NCc2cccc(OC)c2)c2cc(Cl)ccc2O1 (configuration not stated) | -2.5% | 3.7% | · | 5.62µM* | 0.0% | -16.3%[46.1 µM]
C/C(=N/NC(=O)c1cccs1)c1c(C)[nH]n(-c2nc3ccccc3s2)c1=O | · | · | 4.61µM* | -15.7% | -14.6% | ?
Cc1ccsc1/C=N/Nc1ccc(C(=O)O)cc1 | · | · | · | 13.7% | 8.91µM* | ·
COc1cccc(CNC(=O)Cn2c(C)c3cnn(-c4ccccc4)c(=O)c3c2C)c1 | -5.8% | -12.1% | 0.7%[46.1 µM] | · | 8.8% | 0.2%[46.1 µM]
CCOc1ccc(NS(=O)(=O)c2ccc(NC(=O)C3CC3)cc2)cc1 | -20.4% | i | -2.5% | ? | -12.5% | -0.3%
O=C(OCCN1C(=O)c2cccc3c(N4CCOCC4)ccc(c23)C1=O)c1ccc(Cl)cc1Cl | -20.7% | ? | ? | ? | 15.8µM* | ?
CN(C)S(=O)(=O)c1ccc(-c2csc(N/N=C/c3ccc(O)cc3)n2)cc1 | ? | ? | 7.3µM* | 10µM* | 14.1µM* | 7.08µM*
COc1ccc(C(=O)C2CCCN(Cc3c(F)ccc(F)c3F)C2)c(OC)c1 (configuration not stated) | -9.6% | -12.2% | ? | ? | -9.7% | -31.2%[46.1 µM]
O=S(=O)(c1ccc(NC(=S)NN=Cc2ccccc2O)cc1)N1CCCCC1 | ? | 12.6µM* | ? | ? | -23.6% | 6.31µM*
O=C1c2ccccc2C(=O)C1c1ccc(Cl)cc1 | -7.0% | -15.2% | 22.8% | · | 8.6% | 2.4%
CC(=O)NC(C)c1cc(Cl)c2cccnc2c1O (configuration not stated) | · | · | · | · | -18.9% | ·
C[C@@H](C(=O)NCc1ccc(S(C)(=O)=O)cc1)[C@H]1C[C@]1(C)[C@H](NC(=O)OCc1ccccc1)c1ccccc1 | -12.2% | -24.6% | -39.9% | 0.9%[8.37 µM] | -20.9% | ?
SMILES | VACV Venus inh | VACV mCherry inh | MARV entry inh | HCV inh | FMDV inh | LASV entry inh
C[C@@H]1CN([C@@H](C)CO)S(=O)(=O)c2ccc(C#CC3CCCCC3)cc2O[C@@H]1CN(C)Cc1cccnc1 | 10µM* | ? | · | · | -14.2% | ·
CCCNc1ncnc2nc[nH]c12 | -11.4% | 0.9% | · | 0.2% | -10.9% | ·
CCCC(=O)N1CC(=O)Nc2ccc(Br)cc2C1c1ccc(F)cc1 (configuration not stated) | -7.0% | i | 11.2µM* | 2.0% | -15.5% | -5.5%[46.1 µM]
CCOC(=O)N/N=C\c1ccc([N+](=O)[O-])o1 | ? | -29.3% | -3.4% | ? | · | -12.3%
Cc1ccc(S(=O)(=O)C[C@@H]2OC[C@H](C)N2S(=O)(=O)c2ccc(C)cc2)cc1 | -22.2% | ? | · | · | 2.4% | ·
CCc1ccccc1NC(=O)CSc1nc2n[nH]c(C)c2c(=N)n1-c1ccc(OC)cc1 | ? | · | ? | 11.2µM* | ? | -21.5%
O=C(Cc1ccc([N+](=O)[O-])cc1)N/N=C/c1ccc([N+](=O)[O-])o1 | 11.2µM* | 10µM* | · | 14.1µM* | -13.1% | ·
CC1CCc2nc(NC(=O)Cc3cccs3)sc2C1 (configuration not stated) | -26.2% | · | 0.0% | ? | 20.6% | -20.5%
Cc1ccsc1/C=N/NC(=O)C(N)=O | -5.4% | i | · | 5.2% | 39.2% | ·
CC(Nc1cc(N2CCN(C(=O)C(C)(C)C)CC2)ccc1[N+](=O)[O-])c1ccccc1 (configuration not stated) | · | · | ? | ? | ? | 23.1µM*
CNc1ccccc1C(=O)OC(C)C(=O)Nc1ccc(Cl)cn1 (configuration not stated) | 10µM* | ? | 1.5% | ? | -7.4% | 9.9%
Cc1ccccc1Cn1cccc(C(=O)Nc2nc3ccccc3s2)c1=O | -26.2% | -24.4% | · | · | 22.4µM* | ?
Cc1ccn2c(NCc3ccccc3)c(-c3cccc(SC4CCCCC4)c3)nc2c1 | -13.8% | -4.5% | · | ? | ? | ·
COc1ccc2c(c1)/C(=C\c1cccc(/C=C3/C(=O)Nc4ccc(OC)cc43)n1)C(=O)N2 | -15.4% | -5.2% | 1.58µM* | 2.82µM* | 7.08µM* | 2.82µM*
CC1CCc2ccccc2N1CC(=O)Nc1cccc(S(=O)(=O)N2CCCC2)c1 (configuration not stated) | -6.0% | ? | ? | 31.6µM* | -13.5% | ?
COc1ccc(Cl)cc1NC(=O)CCS(=O)(=O)c1nc(-c2cccs2)cc(C(F)(F)F)n1 | -19.3% | -22.2% | 17.6%[46.1 µM] | · | 31.6µM* | ?
COCCn1c(N2CCN(c3ccccc3)CC2)nc2c1c(=O)n(C)c(=O)n2C | -2.4% | -15.4% | 0.4%[46.1 µM] | ? | ? | ·
CCc1ccc(NC(=O)C2CCCN(c3nn4cc(-c5ccc(OC)cc5)nc4s3)C2)cc1 (configuration not stated) | -29.9% | -13.5% | · | · | -14.8% | -5.7%[46.1 µM]
COc1ccc(N2CCN(c3nc4c(c(=O)n(C)c(=O)n4C)n3Cc3ccccc3)CC2)cc1 | ? | -15.1%[1.46 µM] | 10µM* | 11.2µM* | -27.5% | 8.91µM*
CC1(C)N=C(SCC(=O)Nc2ccccc2)C(c2ccc(Cl)cc2)=N1 | -29.0% | ? | ? | ? | 17.8µM* | ?
CC(=O)N(Cc1c(C)nn(-c2ccccc2)c1Cl)c1ccc(Cl)cc1 | · | · | 1.7% | ? | ? | -2.3%
Cc1ncc(CN2CCCCC2C(=O)Nc2ccc(Oc3ccccc3)nc2)cn1 (configuration not stated) | -12.8% | -22.3% | 28.6% | 19.0% | -12.7% | 0.1%
O=C(NCc1cccnc1)/C(=C/c1ccc(-c2cccc(C(F)(F)F)c2)o1)NC(=O)c1ccccc1 | -23.1% | -24.5% | ? | 1.6% | -21.3% | ?
CCOC(=O)Cc1ccc(NC(=O)n2ncc3cc(Cl)ccc32)cc1 | -16.8% | -20.3% | 28.0%[46.1 µM] | · | ? | -7.9%[46.1 µM]
O=C(c1n[nH]c2c1CCCC2)N1CCOc2ccc(C(O)C3CCCCC3)cc2C1 (configuration not stated) | -2.0% | -2.7% | · | · | -12.1% | ·
